Compound activity as filed in PubChem.
G9a inh – blocks human histone lysine methyltransferase G9a; G9a H3K9 monomethylation, AlphaScreen, 2 h; Potency, µM (highest dose often 102 µM), for inactives: top-dose activity, negative = inhibition, usual class: inhibitors; actives 8.8% (n = 350,000); further: potency means the concentration at half of the fitted maximal effect; on the % scale 0 is the no-effect control and ±100 the full control effect; nearly all actives have a fitted effect of over 75% in size
Target sequence (Q96KQ7 913-1193 limits assumed): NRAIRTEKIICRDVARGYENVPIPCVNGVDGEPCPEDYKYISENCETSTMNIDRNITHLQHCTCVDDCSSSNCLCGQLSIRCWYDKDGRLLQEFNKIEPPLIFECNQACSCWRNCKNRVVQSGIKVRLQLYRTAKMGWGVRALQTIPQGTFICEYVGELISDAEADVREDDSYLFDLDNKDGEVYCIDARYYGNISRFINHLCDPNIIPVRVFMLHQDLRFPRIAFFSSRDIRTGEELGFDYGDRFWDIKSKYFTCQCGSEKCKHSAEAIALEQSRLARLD
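Step 1: enzyme (final 20 nM) with compound, 15 min RT. Step 2: substrate peptide 500 nM and SAM 20 uM, 2 h RT. Step 3: anti-H3K9me1 antibody and AlphaScreen beads, 10 min, then plate read.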
BAZ2B block – blocks human BAZ2B | Potency, µM (series often up to 114 µM), inactives show at the highest dose activity change, negative = inhibition, hits mostly inhibitors | Q9UIF8 | actives 4.4% (n = 360,000) | AlphaScreen BAZ2B-H3K14Ac peptide displacement | AID 504333; further: potency means the concentration at half of the fitted maximal effect; on the % scale 0 is the no-effect control and ±100 the full control effect; nearly all actives have a fitted effect of over 60% in size
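Compounds, titrated to a top concentration of 110 uM, were incubated 30 min at room temperature with preformed BAZ2B/acetyl-K14 H3 peptide complex (50 nM each). Proximity signal was measured by AlphaScreen after 20 min with beads.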
JMJD2A Tudor inh – JMJD2A Tudor domain (human) inhibition; AlphaScreen JMJD2A-Tudor / H3K4me3 peptide binding; Potency, µM (highest dose often 114 µM), for the others: at the highest dose activity change, negative = inhibition, usual class: inhibitors; actives 4.4% (n = 390,000); further: potency means the concentration at half of the fitted maximal effect; on the % scale 0 is the no-effect control and ±100 the full control effect; nearly all actives have a fitted effect of over 50% in size
HP1b chromo inh – inhibitors of HP1-beta chromodomain binding to methylated histone tails. P83916. AlphaScreen HP1-beta / biotin-H3K9me3 peptide binding. Potency, µM (doses to about 114 µM), for inactives: at the top dose activity change, negative = inhibition, usual class: inhibitors. actives 0.56% (n = 390,000); further: potency means the concentration at half of the fitted maximal effect; nearly all actives have a fitted effect of over 70% in size
Target sequence (P83916 whole entry, looked up): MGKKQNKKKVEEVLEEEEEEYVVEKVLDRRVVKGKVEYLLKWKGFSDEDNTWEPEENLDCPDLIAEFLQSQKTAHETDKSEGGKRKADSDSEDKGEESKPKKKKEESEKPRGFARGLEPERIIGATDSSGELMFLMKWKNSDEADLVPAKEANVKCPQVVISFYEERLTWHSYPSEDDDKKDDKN
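HP1-beta protein (50 nM final) preincubated 30 min at room temperature with biotinylated H3(1-18)K9me3 peptide (50 nM) in PBS pH 7.4, 0.01% Tween-20, then compound added for 30 min. AlphaScreen streptavidin donor/nickel chelate acceptor beads (10 ug/mL final), 30 min dark, luminescence read.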
Six1-Eya2 inh – Six1/Eya2 interaction inhibition; Q15475+O00167; AlphaScreen GST-Six1/His-Eya2 binding, biochemical; hits give low values; activity change, % (concentration not given with the values); actives 0.56% (n = 360,000); in the data active means activity change below about -65%; inconclusive means mostly about -30% to -63%; further: on the % scale 0 is the no-effect control and ±100 the full control effect
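GST-Six1 + His-Eya2 (5X stock: 250/500 nM); Tris pH 8.0, 300 mM NaCl, 0.05% BSA, 0.02% Tween 20; GSH donor/Ni acceptor beads; 1 h 37 °C dark; AlphaScreen readout.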
CtBP-E1A blk – inhibitors of CtBP/E1A interaction; actives 0.49% (n = 340,000); activity change, % (concentration not given with the values); AlphaScreen GST-E1A/His-CtBP binding, 1536-well; hits give low values; in the data active means activity change below about -65%; inconclusive means mostly about -30% to -63%; further: on the % scale 0 is the no-effect control and ±100 the full control effect
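In 5 uL wells, 23 nL compound meets equimolar GST-E1A and His-CtBP (5X stock 125 nM each) for 2 h, 37 °C. Beads (5X, 50 ug/mL) then 1 h, 37 °C, dark.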
* marks the source's active call; other numbers are inactive results; ? = inconclusive; · = no result shown; ! = repeats disagree; [ ] = remark or other dose. This is a sample that favours compounds with a hit; in the whole collection about 10% have one here. Unless noted, the call rests on the fitted dose curve; in most records, active means well fitted inhibition curve with a large enough effect; inconclusive means small, poorly fitted or top-dose-only effect; inactive means no such curve, though single readings can be large or run the other way.

SMILES	G9a inh	BAZ2B block	JMJD2A Tudor inh	HP1b chromo inh	Six1-Eya2 inh	CtBP-E1A blk
COc1ccc(C2C3=C(CCCC3=O)Nc3nc(-c4cc(OC)c(OC)c(OC)c4)nn32)cc1OC (centres undefined)	40µM*	-8%	-13%	4%	1	0
COc1cccc(/C=N/NC(=O)c2ccc(-c3ccccc3)cc2)c1O	-9%	4%	-24%	17%	7	-4
Cc1cc2[nH]c(=S)[nH]c2cc1C	1.8µM*	-7%	?	40µM*	-5	-18
O=C(CSc1n[nH]c(-c2ccco2)n1)Nc1ccc(F)cc1	6%	-4%	-18%	-6%	5	6
CCc1ccccc1NC(=O)Cn1c(=O)ccc2cc(S(=O)(=O)N3CCC(C)CC3)ccc21	2%[59 µM]	3%	-5%	25%[57 µM]	·	·
CC(=O)c1cccc(NC(=O)Cn2c(=O)oc3cc(S(=O)(=O)NCc4ccccc4)ccc32)c1	-21%[59 µM]	4%	-9%	39%	·	·
CCCOCC1CC(CCc2nc(=S)[nH][nH]2)C(=O)O1 (centres undefined)	1.8µM*	-2%	5µM*	?	-2	-2
O=C(CSc1ncnc2ccccc12)c1cccs1	22µM*	5%	3%	3%	2	-20
CCOC(=O)CN1CC23C=CC(O2)C(C(=O)NC2CCCC2)C3C1=O (centres undefined)	45µM*	25%	-6%	44%	4	5
CCn1c(-c2ccc(OC)c(OC)c2)n[nH]c1=S	2µM*	0%	3.5µM*	-3%	3	0
CCN(C(=O)c1cn(-c2ccc(OC)cc2)c(=O)c2ccccc12)c1cccc(Cl)c1	1%[59 µM]	3%	-18%	42%	·	·
Cc1noc(-c2ccc(N3CCC(C)CC3)c([N+](=O)[O-])c2)n1	-27%[59 µM]	-2%	-9%	36%	·	·
c1ccc(Cc2ccc(OCCN3CCOCC3)cc2)cc1	-9%	-25%	-24%	20%	-15	2
CCN1CCN(c2ccc(S(=O)(=O)N3CCCCC3)cc2NC(=O)/C=C/c2ccc(OC)c(OC)c2)CC1	22µM*	?	-35%	-6%	-3	-14
Cc1ccc(-c2onc3ccc(Cl)cc23)cc1	21%[59 µM]	0%	-4%	44%	19	-17
Cc1cc2nc(/C=C/c3nc4cc(C)c(C)cc4[nH]3)[nH]c2cc1C	13%	14%	11%	57%	-2	·
O=C(Nc1nc(-c2ccc(Br)cc2)ns1)c1ccc(F)cc1	5%[59 µM]	0%	-10%	42%	·	·
CCNc1nnc(SCC(=O)c2cc(C)n(C3CC3)c2C)s1	50µM*	-10%	-33%	7%	-1	2
COc1ccc(-c2cc(C(=O)Oc3ccc(C)c(C)c3)c3ccccc3n2)cc1	74%[59 µM]	57%	41%	63%	·	·
CN(Cc1ccco1)c1ccnc(-c2ccccc2C(F)(F)F)n1	0%[0.501 µM]	·	·	·	·	·
Cn1ncc2c(=S)nc(Cl)[nH]c21	·	·	22µM*	-36%	0	-15
COc1ccc2[nH]c(C)c(CCNC(=S)Nc3cccc(C)c3C)c2c1	?	35µM*	56µM*	?	?	-3
CC(=O)Oc1ccc(C(=C2CCCCC2)c2ccc(OC(C)=O)cc2)cc1	-40%[12.7 µM]	·	·	·	·	·
O=c1[nH]c(C2CCN(S(=O)(=O)c3ccc([N+](=O)[O-])cc3)CC2)nc2c1nnn2Cc1ccccc1	-2%	?	-19%	4%	1	5
C=CCNC(=O)c1ccccc1NC(=O)C1CCN(S(=O)(=O)c2ccc(SC)cc2)CC1	10%	50µM*	-7%	-3%	-3	0
CCCN1CCC(=O)N(C(CSc2ccc(OC)cc2)CC(C)C)CC1 (centres undefined)	·	·	-24%	17%	·	·
